Assay results taken from PubChem BioAssay (NCI).
About 83,000 compounds went through this panel and 20% of them were active in at least one assay; those are over-represented in the sample as a whole.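 The test compound was applied at a single concentration to cells in 96-well plates for 48 hours, and percent growth was recorded.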 Values without a mark were called inactive. Active and inactive are the calls of the source. How the source made its calls: active means growth percent below 10; inactive means the rest.

Test system: HL-60(TB) leukemia
Assay: NCI-60 one-dose screen, 48 h (100 = growth as untreated, 0 = no growth, -100 = all killed)
Conditions: 10 µM unless noted

Compound	growth
CNCCCNc1nc2ccccc2c2c(=O)c3cc(Cl)ccc3sc12	-55.2% (active)
CC(=O)CC1CCCC1c1ccc2ccccc2c1 (configuration not stated)	101%
COc1ccc(/C=C/C(=O)Nc2ccc(-c3nc4ccc(OC)cc4s3)cc2)cc1	99.3%
C=C(C)[C@@H]1CC[C@]2(C(=O)N3CCN(C)CC3)CC[C@]3(C)[C@H](CC[C@@H]4[C@@]5(C)CCC(=O)C(C)(C)[C@@H]5CC[C@]43C)[C@@H]12	60.1%
COc1cccc(-c2nn(-c3ccccc3)cc2-c2ccnc(NCCCN)c2)c1	39.6%
CC(CC(=O)c1ccccc1)c1ccccc1 (configuration not stated)	102%
CCOC(=O)Sc1ncnc2nc[nH]c12	2.99% (active)
CCc1cccc(C)c1NC(=O)c1sc2nc3c(cc2c1N)C(=O)CCC3	-22.4% (active)
O=C(COc1ccc(Cl)cc1)N1CCN(Cc2ccc3c(c2)OCO3)CC1	109%
NS(=O)(=O)c1ccc(CCn2c(SCC(=O)N/N=C/c3ccccc3O)nc3ccccc3c2=O)cc1	-25.5% (active)
Cc1cc(C)n(Nc2nc3ccccc3[nH]c2=O)c(=O)c1C#N	102%
O=C(NN(C(=O)c1ccccc1)c1cccs1)c1ccccc1	101%
COc1cc(/C=C/c2cc(/C=C/c3ccc(O)c(OC)c3)n(C(=O)Nc3ccc(F)c(Cl)c3)n2)ccc1O	-28.9% (active)
COc1ccc(NC2=C(Sc3nc(C)cc(C)n3)C(=O)N(Cc3ccccc3)C2=O)cc1Cl	58.8% [30 µM]
COc1cc(C2CC(c3cccc(Nc4ccncc4)c3)=Nc3c(N)ncnc3N2)cc(OC)c1OC (configuration not stated)	83.7%
NN=C(c1ccc(Cl)cc1)c1ccc(Cl)cc1	131%
CC1C(C)N(C(=O)CCl)c2ccccc2N1C(=O)CCl (configuration not stated)	-56.9% (active)
COc1cccc2c1C(=O)c1c(O)c3c(c(O)c1C2=O)C[C@@](O)(/C(C)=N/NC(=O)c1cccc([N+](=O)[O-])c1)C[C@@H]3OC1CC(N)C(O)C(C)O1 (some centres not stated)	-45.1% (active)
O=C1C(N2CCOCC2)=Cc2cccc3cccc1c23	-26% (active)
COc1cc(/C(=C2/O[C@@H]([C@H]3COC(C)(C)O3)[C@H]3OC(C)(C)O[C@@H]23)c2ccc3c(c2)OCO3)cc(OC)c1OC	86.1%
Cc1ccc(S(=O)(=O)N(C)CCCCCC(=O)O)cc1	93.4%
COc1cc(C(=O)c2c(N)ncn2-c2ccccc2)cc(OC)c1OC	77.5%
COc1cccc(-c2nn(C(C)(C)C)cc2-c2ccnc(NCCCNS(=O)(=O)c3cccc4ccccc34)c2)c1	104%
Cc1ccc2cnc(N)c(C#Cc3cc(C(=O)Nc4ccc(CN5CCN(C)CC5)c(C(F)(F)F)c4)cnc3C)c2c1	30%
CCCCNNC(=O)c1ccc(Br)cc1	18.3%
CCc1cccc2c1S/C(=C/c1ccc(OC)cc1)C2=O	5.21% (active)

Compound	growth
NNC(=O)CCCCl	102%
Cc1ccc(-c2cc(-c3ccccc3C)[nH]c(=O)c2C#N)s1	80.4%
NS(=O)(=O)c1ccc(C(=O)N=Nc2c(O)[nH]c3c(F)cccc23)cc1	102%
COc1ccc(N)c(-c2cc3c(c4c2[nH]c2ccc(OC)cc24)CCCC3)c1	78.8%
C=CCOc1cccc(/C=C/C(=O)c2sc(Nc3cccnc3)nc2C)c1	43.3%
O=C1c2c(c3c4ccccc4n(CCCCCCBr)c3c3[nH]c4ccccc4c23)C(=O)N1O	-41.7% (active)
C=CCN(CC=C)C(=O)[C@H](CC)[C@@H]1CC[C@@H](C)[C@@H]([C@H](C)[C@@H](O)[C@@H](C)C(=O)[C@H](CC)C2O[C@]3(C=C[C@@H](O)[C@]4(CC[C@@](C)([C@H]5CC[C@](O)(CC)[C@H](C)O5)O4)O3)[C@H](C)C[C@@H]2C)O1 (some centres not stated)	-36.8% (active)
C#CCOc1ccc2ncnc(Nc3ccc(NC(=O)C=C)cc3)c2c1	-52.5% (active)
COc1ccc2nc(/C=C/c3ccc(N(C)C)cc3)sc2c1	51.1%
CC1Cc2c(Cl)ncnc2N(C)c2ccccc21 (configuration not stated)	11.8%
CC1OC(n2c3ccccc3c3c4c(c5c6ccccc6[nH]c5c32)C(=O)N(CCN2CCCC2)C4=O)CC(O)C1O (configuration not stated)	44.2%
CC[C@@H]1O[C@H](O[C@@H](c2cnc[nH]2)[C@H](NC(=O)c2nc([C@H](CC(N)=O)NC[C@@H](N)C(N)=O)nc(N)c2C)C(=O)N[C@H](C)[C@H](O)[C@H](C)C(=O)N[C@@H](C(=O)NCCc2nc(-c3nc(C(=O)NCCCCN=C(N)N)cs3)cs2)[C@@H](C)O)[C@H](O[C@@H]2O[C@H](CO)[C@H](O)[C@H](OC(N)=O)[C@@H]2O)[C@H](C)[C@@H]1C	84.4%
CCn1cc(C(=O)O)c(=O)c2cc(F)c(N3CCN(CC(=O)Nc4ccccc4)C(C)C3)c(F)c21 (configuration not stated)	104%
CCOC(=O)C1=C(c2ccccc2)N=c2s/c(=C/c3ccc(Br)cc3)c(=O)n2C1c1ccc(O)cc1 (configuration not stated)	94.9%
CCCCCCN(CCCCCC)CCCNc1nccc2ccccc12	-1.22% (active)
CC1(C)CC[C@]2(C(=O)O)CC[C@]3(C)[C@H](CC[C@@H]4[C@@]5(C)CCC(=O)C(C)(C)[C@@H]5CC[C@]43C)[C@H]2[C@H]1OC(=O)C(F)(F)F	-23.4% [100 µM] (active)
O=C(CC(O)c1ccncc1)c1ccccc1 (configuration not stated)	100%
CC1(C)CC[C@]23CC[C@]4(C)[C@H](CC[C@@H]5[C@@]6(C)C/C(=C/O)C(=O)C(C)(C)[C@@H]6CC[C@]54C)[C@H]2[C@H]1OC3	102%
C=C1C(=O)O[C@H]2[C@H]1CC/C(COC(=O)NCCOCCOCC(=O)Nc1ccc(OC)c(C(N)=O)c1O)=C\CC[C@@]1(C)O[C@@H]21	-6.3% (active)
Cc1ccccc1Nc1n[nH]c(Cc2ccccc2)n1	66.9%
COc1cccc(N2CCN(CC(=O)N3CCN(c4nnc(-c5ccc(Cl)cc5)c(-c5ccc(Cl)cc5)n4)CC3)CC2)c1	20.6%
O=C(Nc1ccc(N2CCNCC2)cn1)c1[nH]ncc1Nc1ncnc2sccc12	76.7%
O=C(Nc1cccc(Cl)c1)Oc1c(Cl)c(Cl)c(Cl)c(Cl)c1Cl	101%
O=S(=O)(O)c1cccnc1	61.8%
C=C1CC2(OC1=O)C(=O)N(CCCCCCCCCCCCN1C(=O)C3(CC(=C)C(=O)O3)c3ccccc31)c1ccccc12 (configuration not stated)	45.5%
Nc1n[nH]c2cccc(C#Cc3cccc(C(=O)Nc4cccc(C(F)(F)F)c4)c3)c12	30.4%

Compound	growth
Cc1ccc(N=c2nc3sc4c(C)ccc(C)c4n3c(N)c2C#N)cc1	108%
COc1ccc(-c2cc(-c3nnc(SCC(=O)Nc4ccc(C(C)=O)cc4)o3)c3ccccc3n2)cc1	69%
O=C(c1ccccc1)N(CCCCl)C(=O)N(CCCCl)C(=O)c1ccccc1	94%
CCOC(=O)C(Cc1cc(I)c(O)c(I)c1)NC(=O)c1ccccc1 (configuration not stated)	90.2%
COc1ccc(NC(=O)c2nc(-c3cc(OC)c(OC)c(OC)c3)n(-c3cccc4ccccc34)n2)cc1OC	10%
COc1cc2c(c(OC)c1OC)C(=O)CC(c1cccc(C(=O)Nc3cccc(Br)c3)c1)O2 (configuration not stated)	91.8%
O=[N+]([O-])c1ccc(O)c(-c2nc3ccccc3s2)c1	52.8%
O=C(NCCNc1nccc(-c2c(-c3cccc(F)c3)nc3sccn23)n1)c1ccc(Cl)cc1	99.1%
Nc1nc(-c2ccccc2Cl)cc(-c2ccc(Cl)cc2Cl)n1	51.4%
O=C(O)c1cc(I)ccc1O	103%
COc1cc2ncnc(Nc3ccc(S(=O)(=O)Nc4nccs4)cc3)c2cc1OCCCN1CCCC1	109%
O=c1cc(NC2CCN(CCCc3ccccc3)CC2)c2cc(Cl)ccc2o1	-7.02% (active)
COc1ccc(C(=O)/C=C/c2cn(Cc3ccc(Cl)cc3)c3ccccc23)cc1	47.2%
CC(=O)N1N=C(c2ccc(-n3ccc(C(F)(F)F)n3)c(F)c2)CC1c1ccc[nH]1 (configuration not stated)	98.8%
COc1ccc(/C=C2\COc3ccc(O)cc3C2=O)cc1OC	3.81% (active)
O=C(NC1CCOCC1)c1ccc2c(c1)CN(c1ncc(Cc3cccc(-n4cccn4)c3)s1)CC2	68.7%
O=C1Nc2ccccc2/C1=N/c1nc(-c2ccc(Cl)cc2)cs1	7.82% (active)
CCCCCc1c(C)[nH]c(/C=C2\N=C(c3ccc[nH]3)C=C2Oc2ccccc2)c1C	-49.6% [100 µM] (active)
Cc1cc(N2CCCCC2)nc(N2CCN(CC(=O)Nc3ccc4c(ccn4Cc4ccccc4)c3)CC2)n1	42.8%
O=C1OCC2=C1C(c1cccc(F)c1)c1cc3c(cc1N2CCO)OCO3 (configuration not stated)	-28.9% (active)
Cc1ccc(S(=O)(=O)n2cc(CNc3ccc(N4CCOCC4=O)cc3)c3ccccc32)cc1	66.7%
O=C(c1ccccc1)N(CCCl)C(=O)N(CCCl)C(=O)c1ccccc1	90.6%
c1ccc2cc(Cn3c(-c4cccc5ccccc45)[n+](Cc4ccc5ccccc5c4)c4c5ccccc5c5ccccc5c43)ccc2c1	-54.6% (active)
CN1CCN(c2ccc3nc(-c4ccc5nc(-c6ccc(OCCC(C)(C)C)cc6)[nH]c5c4)[nH]c3c2)CC1	10.5%
CN(C)CC#Cc1ccc2ncc(C#N)c(Nc3ccc(F)c(Cl)c3)c2c1	26.8%
